Data published in PubChem BioAssay (Tox21).
Inconclusive results are not listed. Where a call stands in place of a potency, no number is given. The source made the active and inactive calls. Calls come from the whole dose curve; as a rule, active = well fitted inhibition curve with a large enough effect in the signal ratio in the repeat runs (not every such curve was filed as active); inconclusive = weak or mixed curves; inactive = flat fitted curve, though single readings scatter; the % refers to the signal ratio.

Target: Progesterone receptor (Homo sapiens) (UniProt P06401)
Sequence (P06401 whole entry, looked up): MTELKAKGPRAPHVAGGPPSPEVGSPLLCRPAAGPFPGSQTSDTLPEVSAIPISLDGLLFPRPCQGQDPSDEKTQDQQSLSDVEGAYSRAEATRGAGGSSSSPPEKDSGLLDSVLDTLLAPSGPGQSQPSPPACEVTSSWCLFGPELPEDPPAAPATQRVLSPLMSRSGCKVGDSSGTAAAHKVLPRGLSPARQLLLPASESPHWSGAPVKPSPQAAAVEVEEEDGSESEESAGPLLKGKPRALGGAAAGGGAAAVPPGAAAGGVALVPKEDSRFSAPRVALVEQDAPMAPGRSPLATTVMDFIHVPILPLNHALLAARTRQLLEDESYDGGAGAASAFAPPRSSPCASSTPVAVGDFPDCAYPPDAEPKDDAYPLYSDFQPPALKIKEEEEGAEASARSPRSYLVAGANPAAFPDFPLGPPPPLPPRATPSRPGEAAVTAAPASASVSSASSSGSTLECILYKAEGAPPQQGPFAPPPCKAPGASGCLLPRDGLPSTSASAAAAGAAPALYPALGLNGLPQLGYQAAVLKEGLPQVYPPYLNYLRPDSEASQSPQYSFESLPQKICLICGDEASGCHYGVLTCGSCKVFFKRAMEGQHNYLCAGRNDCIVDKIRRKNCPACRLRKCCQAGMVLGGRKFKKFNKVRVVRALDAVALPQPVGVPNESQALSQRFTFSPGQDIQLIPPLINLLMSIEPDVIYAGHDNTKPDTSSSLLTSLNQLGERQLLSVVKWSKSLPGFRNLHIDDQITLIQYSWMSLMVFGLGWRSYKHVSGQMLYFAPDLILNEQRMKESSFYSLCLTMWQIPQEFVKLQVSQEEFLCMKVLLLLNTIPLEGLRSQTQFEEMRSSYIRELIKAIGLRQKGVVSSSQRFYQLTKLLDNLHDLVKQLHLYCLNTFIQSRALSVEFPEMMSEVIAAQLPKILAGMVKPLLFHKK
Test: qHTS assay to identify small molecule antagonists of the progesterone receptor (PR) signaling pathway (AID 1346795)
Settings: PR-UAS-bla HEK293T, beta-lactamase FRET ratio, 16 h; series mostly up to 92.4 µM
Text: National Center for Advancing Translational Sciences [NCATS]
NIH Chemical Genomics Center [NCGC]
U.S. Environmental Protection Agency [EPA]
National Institutes of Environmental Health Sciences [NIEHS]
National Toxicology Program [NTP]
U.S. Food and Drug Administration [FDA]
Progesterone receptor (PR), a nuclear hormone receptor, plays an important role in development, metabolic homeostasis and reproduction. […] Endocrine disrupting chemicals (EDCs) and their interactions with steroid hormone receptors like PR causes disruption of normal endocrine function. To identify the compounds that inhibit PR signaling, a PR-UAS-bla GripTite cell line i.e. PR-UAS-bla HEK293T (Invitrogen, Carlsbad, CA, USA) containing a beta-lactamase reporter gene under the control of an Upstream Activator Sequence (UAS) was used to screen Tox21 10K compound library.
Tox21 Assay Protocol Summary:
PR-UAS-bla HEK293T cells were dispensed at 3,000 cells/4 uL of assay medium containing 2% charcoal stripped FBS per well into black wall/clear-bottom 1536-well plates using a Multidrop Combi (ThermoFisher Scientific, Waltham, MA) dispenser. After the assay plates were incubated at a 37C and 5% CO2 for 6 hr, 23 nL of compounds dissolved in DMSO, positive controls or DMSO only was transferred to the assay plate by a Pintool station (Kalypsys, San Diego, CA), followed by addition of 1 uL (1nM as final concentration) of Promegestone (R5020) in assay medium using a BioRAPTR FRD (Flying Reagent Dispenser, Aurora Discovery, San Diego, CA). The plates were incubated at 37C and 5% CO2 for 16 hr. Then 1 uL of LiveBLAzer B/G FRET substrate was added using a FRD. After the plates were incubated at room temperature for 2 hours, fluorescence intensity was measured by an Envision plate reader (PerkinElmer, Shelton, CT).
Potency is the fitted concentration of half-maximal effect.

Q: For `CN(C(=O)CN(CCO)CC(=O)N(C)C(C)(C)Cc1ccccc1)C(C)(C)Cc1ccccc1`, which Potency is on record?
A: inactive

Q: `CCOC(=O)/C=C/C(=O)OCC` was tested. Which Potency did it give?
A: inactive

Q: Which Potency does the source give for `Cc1cccc(N(C)C(=S)Oc2ccc3c(c2)CCC3)c1` here?
A: 11.9 µM (active)

Q: How did the Potency turn out when `NCCNCCO` was run?
A: inactive

Q: How did the Potency turn out when `C=C1c2cccc(O)c2C(O)=C2C(=O)[C@]3(O)C(O)=C(C(N)=O)C(=O)[C@@H](N(C)C)[C@@H]3[C@@H](O)[C@H]12` was run?
A: inactive

Q: `CCCCCCC(C)(C)C(=O)O` was tested. Which Potency did it give?
A: inactive

Q: With `CCCCCC#CC(=O)OC` as the compound, how does the Potency read?
A: inactive

Q: Which Potency does the source give for `COc1ccccc1N1CCN(CCCCNC(=O)c2ccc(-c3ccc(C(C)=O)cc3)cc2)CC1` here?
A: inactive

Q: How did the Potency turn out when `O=C1C(=O)c2ccccc2C(O)=C1C1CCC(c2ccc(Cl)cc2)CC1` (stereo not given) was run?
A: inactive

Q: Which Potency does the source give for `O=C(CCCN1CC=C(n2c(=O)[nH]c3ccccc32)CC1)c1ccc(F)cc1` here?
A: inactive

Q: How did the Potency turn out when `O=C(O)CCC(=O)C(=O)O` was run?
A: inactive

Q: Which Potency does the source give for `CC(=O)NC1(c2cccc(F)c2)CCN(CC[C@@]2(c3ccc(Cl)c(Cl)c3)CN(c3ccccc3)C(=O)CO2)CC1` here?
A: 48.7 µM (active)

Q: For `O=c1cc(-c2ccccc2)oc2ccc3ccccc3c12`, which Potency is on record?
A: inactive

Q: `CC1=C(CC=O)C(C)(C)CCC1` was tested. Which Potency did it give?
A: inactive

Q: For `O=C(O)CCCCCCCCCCCBr`, which Potency is on record?
A: inactive

Q: With `CCn1cc(C(=O)O)c(=O)c2cc(F)c(N3CCNCC3)cc21` as the compound, how does the Potency read?
A: inactive

Q: How did the Potency turn out when `CC(C)=CC(=O)C=C(C)C` was run?
A: inactive

Q: Which Potency does the source give for `CC1=C(Br)C(=O)C(Br)=C/C1=C(/c1ccccc1S(=O)(=O)O)c1cc(Br)c(O)c(Br)c1C` here?
A: inactive

Q: For `CC(=O)OCC(=O)NCCCOc1cccc(CN2CCCCC2)c1`, which Potency is on record?
A: inactive

Q: With `CCOC(=O)c1ccccc1C(=C1C=C(Br)C(=O)C(Br)=C1)c1cc(Br)c(O)c(Br)c1` as the compound, how does the Potency read?
A: 18.2 µM (active)

Q: For `O=[N+]([O-])c1cc(C2CCCCC2)c(O)c([N+](=O)[O-])c1`, which Potency is on record?
A: 24.3 µM (active)

Q: With `Oc1ccc(Cl)c2cccnc12` as the compound, how does the Potency read?
A: 3.76 µM (active)

Q: For `CCOC(=O)OC(C)OC(=O)[C@@H]1N2C(=O)[C@@H](NC(=O)[C@H](N)c3ccccc3)[C@H]2SC1(C)C` (stereo not given in full), which Potency is on record?
A: inactive

Q: Which Potency does the source give for `COC(=O)CS` here?
A: inactive

Q: `COC(=O)[C@H]1[C@H]2C[C@@H]3c4[nH]c5cc(OC)ccc5c4CCN3C[C@H]2C[C@@H](OC(=O)/C=C/c2ccc(O)c(OC)c2)[C@@H]1OC` was tested. Which Potency did it give?
A: inactive

Q: `O=C=Nc1cccc(C(F)(F)F)c1` was tested. Which Potency did it give?
A: inactive

Q: With `Nc1cccc2c1CN(C1CCC(=O)NC1=O)C2=O` (stereo not given) as the compound, how does the Potency read?
A: inactive

Q: How did the Potency turn out when `Cc1cc2c(OCC(CNC(C)(C)C)OC(=O)c3ccccc3)cccc2[nH]1` (stereo not given) was run?
A: inactive

Q: `Cc1ccc(OC(=O)c2ccccc2O)cc1` was tested. Which Potency did it give?
A: inactive

Q: `CCCCC(CC)CN` (stereo not given) was tested. Which Potency did it give?
A: inactive

Q: How did the Potency turn out when `C[C@@H]1CN(CCCn2c3ccccc3c3ccccc32)C[C@H](C)N1` was run?
A: 29.8 µM (active)

Q: For `CCCCCC[C@@H](O)C/C=C\CCCCCCCC(=O)OCC(O)CO` (stereo not given in full), which Potency is on record?
A: inactive

Q: Which Potency does the source give for `C[C@H]1C[C@H](O)c2ccsc2S1(=O)=O` here?
A: inactive

Q: `O=C(OCC(O)CO)c1ccccc1Nc1ccnc2cc(Cl)ccc12` (stereo not given) was tested. Which Potency did it give?
A: 21.1 µM (active)

Q: With `Cc1cc(O)c(C)c(C)c1O` as the compound, how does the Potency read?
A: inactive

Q: How did the Potency turn out when `C[C@]12CC[C@@H]3c4ccc(O)cc4CC[C@H]3[C@@H]1CC[C@@H]2OC(=O)CCC1CCCC1` was run?
A: 0.386 µM (active)

Q: How did the Potency turn out when `CC/C=C1/OC(=O)c2ccccc21` was run?
A: inactive

Q: `CCCCN(CCCC)C(C(N)=O)c1ccc(OC)cc1` (stereo not given) was tested. Which Potency did it give?
A: inactive

Q: How did the Potency turn out when `CC(=O)Nc1ccc(C)cc1C` was run?
A: inactive

Q: For `O=c1[nH]c2ccc(Cl)cc2o1`, which Potency is on record?
A: inactive
